Screen size: about 270,000 compounds; about 5,800 (2.1%) were called active. Roughly 16% stayed inconclusive and do not appear here. The rule behind the calls is not given here. Shown is part of a subset that was picked to be rich in actives.
Each compound was assayed against Microtubule-associated protein tau (Homo sapiens) (UniProt P10636) (assay: qHTS for Inhibitors of Tau Fibril Formation, Thioflavin T Binding. [Related pubchem assays: 596 ]).
Sequence of Microtubule-associated protein tau (Homo sapiens) (P10636 whole entry): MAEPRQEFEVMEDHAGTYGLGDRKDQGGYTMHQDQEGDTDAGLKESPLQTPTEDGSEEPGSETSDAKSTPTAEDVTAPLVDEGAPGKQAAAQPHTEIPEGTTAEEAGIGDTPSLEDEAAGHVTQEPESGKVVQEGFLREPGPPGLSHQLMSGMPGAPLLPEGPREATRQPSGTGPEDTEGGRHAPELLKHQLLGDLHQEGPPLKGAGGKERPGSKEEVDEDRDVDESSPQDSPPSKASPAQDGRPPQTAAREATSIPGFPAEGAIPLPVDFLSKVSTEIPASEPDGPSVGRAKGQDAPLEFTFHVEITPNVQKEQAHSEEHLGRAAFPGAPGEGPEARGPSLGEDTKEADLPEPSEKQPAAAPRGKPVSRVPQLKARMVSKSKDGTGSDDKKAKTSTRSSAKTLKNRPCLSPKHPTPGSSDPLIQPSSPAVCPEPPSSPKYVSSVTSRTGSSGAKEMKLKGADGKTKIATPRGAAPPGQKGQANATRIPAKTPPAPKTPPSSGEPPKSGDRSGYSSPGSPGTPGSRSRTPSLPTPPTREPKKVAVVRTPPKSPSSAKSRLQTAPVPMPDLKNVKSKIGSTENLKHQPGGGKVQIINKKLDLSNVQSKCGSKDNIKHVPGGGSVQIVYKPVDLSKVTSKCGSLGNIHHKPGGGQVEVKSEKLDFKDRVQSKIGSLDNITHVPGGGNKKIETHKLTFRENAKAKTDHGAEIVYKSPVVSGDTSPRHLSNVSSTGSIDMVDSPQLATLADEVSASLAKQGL
In the case of `Cl[Te]1(Cl)OCCO1`, the Potency is reported as 5.62 µM (active).

— ChEMBL document CHEMBL1201862, “PubChem BioAssay data set” (2004)
